Where “and” joins values, the source holds several entries; their conditions need not be identical. Identical values can stand only once. About 83,000 compounds went through this panel and 20% of them were active in at least one assay; those are over-represented in the sample as a whole.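 Single-dose data. Exposure time 48 hours. Values below 10 considered active.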 Calls of active or inactive are those of the source.
Assays:
Test in all cases: NCI-60 one-dose screen, 48 h (100 = growth as untreated, 0 = no growth, -100 = all killed)
Conditions in all cases: 10 µM unless noted
SK-MEL-2 melanoma = tested on: SK-MEL-2 melanoma
EKVX NSCLC = tested on: EKVX NSCLC
SN12C renal = tested on: SN12C renal
UO-31 renal = tested on: UO-31 renal
TK-10 renal = tested on: TK-10 renal
ACHN renal = tested on: ACHN renal
CAKI-1 renal = tested on: CAKI-1 renal
A498 renal = tested on: A498 renal
CCRF-CEM leukemia = tested on: CCRF-CEM leukemia
MOLT-4 leukemia = tested on: MOLT-4 leukemia
SR leukemia = tested on: SR leukemia
RPMI-8226 leukemia = tested on: RPMI-8226 leukemia
OVCAR-8 ovarian = tested on: OVCAR-8 ovarian
OVCAR-5 ovarian = tested on: OVCAR-5 ovarian
OVCAR-4 ovarian = tested on: OVCAR-4 ovarian
SK-OV-3 ovarian = tested on: SK-OV-3 ovarian
IGROV1 ovarian = tested on: IGROV1 ovarian
OVCAR-3 ovarian = tested on: OVCAR-3 ovarian
HS 578T breast = tested on: HS 578T breast
NCI/ADR-RES ovarian = tested on: NCI/ADR-RES ovarian

| Compound | growth (SK-MEL-2 melanoma) | growth (EKVX NSCLC) | growth (SN12C renal) | growth (UO-31 renal) | growth (TK-10 renal) | growth (ACHN renal) | growth (CAKI-1 renal) | growth (A498 renal) | growth (CCRF-CEM leukemia) | growth (MOLT-4 leukemia) | growth (SR leukemia) | growth (RPMI-8226 leukemia) | growth (OVCAR-8 ovarian) | growth (OVCAR-5 ovarian) | growth (OVCAR-4 ovarian) | growth (SK-OV-3 ovarian) | growth (IGROV1 ovarian) | growth (OVCAR-3 ovarian) | growth (HS 578T breast) | growth (NCI/ADR-RES ovarian) |
| --- | --- | --- | --- | --- | --- | --- | --- | --- | --- | --- | --- | --- | --- | --- | --- | --- | --- | --- | --- | --- |
| CC(=O)Nc1ccc(O)cc1 | 95.7% (inactive) and 81.9% (inactive) and 108% (inactive) | 95% (inactive) and 101% (inactive) and 113% (inactive) | 90.2% (inactive) and 102% (inactive) and 108% (inactive) | 84.3% (inactive) and 98% (inactive) and 90% (inactive) | 87.4% (inactive) and 69.9% (inactive) and 101% (inactive) | 100% (inactive) and 104% (inactive) | 98% (inactive) and 94.4% (inactive) and 101% (inactive) | 100% (inactive) and 102% (inactive) and 94.1% (inactive) | 88.7% (inactive) and 108% (inactive) | 102% (inactive) and 100% (inactive) | 117% (inactive) and 98.7% (inactive) | 105% (inactive) | 92.1% (inactive) and 103% (inactive) and 109% (inactive) | 91.6% (inactive) and 118% (inactive) and 105% (inactive) | 105% (inactive) and 131% (inactive) | 114% (inactive) and 115% (inactive) and 91.5% (inactive) | 107% (inactive) and 114% (inactive) | 103% (inactive) and 102% (inactive) and 107% (inactive) | 113% (inactive) and 109% (inactive) | 101% (inactive) and 93.7% (inactive) and 104% (inactive) |
| CCN(CC)CCCC(C)Nc1cnc(C(=O)Nc2cc(F)cc3cccnc23)cn1 (configuration not stated) | 96.7% (inactive) and 50% (inactive) | 73.3% (inactive) and 19.2% (inactive) | 54.5% (inactive) and 1.53% (active) | 29.1% (inactive) and -91.5% (active) | 63.7% (inactive) and -48.8% (active) | 36.6% (inactive) and -2.97% (active) | 36.7% (inactive) and -38.3% (active) | 63% (inactive) | 19.7% (inactive) and 3.49% (active) | 22% (inactive) and 10.4% (inactive) | 2.84% (active) and 21.7% (inactive) | 75.1% (inactive) and 2.28% (active) | 60.5% (inactive) and -43.9% (active) | 77.1% (inactive) and -24.2% (active) | 12.2% (inactive) and -83.5% (active) | 98.3% (inactive) and 25.8% (inactive) | – | 5.41% (active) and -79.1% (active) | 69.3% (inactive) and 13.7% (inactive) | 66.8% (inactive) and 11.6% (inactive) |
| O=C(N/N=C/c1ccc2c(c1)OCO2)c1ccncc1 | 110% (inactive) and 108% (inactive) | 104% (inactive) and 101% (inactive) | 94.4% (inactive) and 98.4% (inactive) | 82.8% (inactive) and 79.4% (inactive) | 91.2% (inactive) and 111% (inactive) | 107% (inactive) and 103% (inactive) | 97.2% (inactive) and 97.5% (inactive) | 98% (inactive) and 94% (inactive) | 113% (inactive) and 101% (inactive) | 133% (inactive) | 113% (inactive) and 134% (inactive) | 111% (inactive) and 103% (inactive) | 100% (inactive) and 109% (inactive) | 98.7% (inactive) and 113% (inactive) | 103% (inactive) and 98.7% (inactive) | 101% (inactive) and 104% (inactive) | 88.7% (inactive) and 86.6% (inactive) | 106% (inactive) and 96.5% (inactive) | 103% (inactive) and 102% (inactive) | 101% (inactive) and 106% (inactive) |
| O=C1C2=C(C(=O)c3ccccc31)C(O)(S(=O)(=O)O)C(O)(S(=O)(=O)O)C1N=CC=CC21 (configuration not stated) | 65.2% (inactive) and 47.4% (inactive) | 36.4% (inactive) and 30.5% (inactive) | 34.5% (inactive) and 39.1% (inactive) | 42.2% (inactive) and -0.599% (active) | 71.8% (inactive) and 68.1% (inactive) | 36.3% (inactive) and 32.8% (inactive) | 21.9% (inactive) and 15.8% (inactive) | 82.1% (inactive) and 33.9% (inactive) | 25.1% (inactive) and 41.9% (inactive) | 25.6% (inactive) and 48.2% (inactive) | 12.6% (inactive) and 61.2% (inactive) | 22.9% (inactive) and 44.8% (inactive) | 24.3% (inactive) and 10.6% (inactive) | 51.9% (inactive) | 28.7% (inactive) and 24.3% (inactive) | 44.8% (inactive) and 20.9% (inactive) | 33% (inactive) and -16.2% (active) | 22.4% (inactive) and 3.66% (active) | 13.3% (inactive) | 11.3% (inactive) |
| CNC(=O)c1cccnc1 | 118% (inactive) | 110% (inactive) | 111% (inactive) | 84.8% (inactive) | 103% (inactive) | 104% (inactive) | 92.1% (inactive) | 85.6% (inactive) | 87.9% (inactive) | 106% (inactive) | 87.4% (inactive) | 112% (inactive) | 100% (inactive) | 110% (inactive) | 108% (inactive) | – | 111% (inactive) | 116% (inactive) | 107% (inactive) | 97% (inactive) |
| O=C(O)C1C2C=CC(C2)C1C(=O)O (configuration not stated) | 150% (inactive) and 57.5% (inactive) and 111% (inactive) | 120% (inactive) | 84.7% (inactive) and 24% (inactive) and 102% (inactive) | 87.9% (inactive) and 96.5% (inactive) and 94.4% (inactive) | 91.1% (inactive) and 32.5% (inactive) and 106% (inactive) | 111% (inactive) and 33.6% (inactive) and 97.6% (inactive) | 98.2% (inactive) and 7.77% (active) and 98.7% (inactive) | 96.8% (inactive) and 64.8% (inactive) and 99.2% (inactive) | 95.4% (inactive) and 25.3% (inactive) and 99.6% (inactive) | 106% (inactive) and 27.8% (inactive) and 101% (inactive) | 108% (inactive) and 36.9% (inactive) and 94.8% (inactive) | 103% (inactive) and 29.3% (inactive) and 98.3% (inactive) | 103% (inactive) and 27.9% (inactive) | 102% (inactive) and 35.6% (inactive) and 98.9% (inactive) | 99.2% (inactive) and 106% (inactive) | 113% (inactive) and 65.1% (inactive) and 106% (inactive) | – | 113% (inactive) and 41.1% (inactive) and 108% (inactive) | 102% (inactive) and 105% (inactive) | 104% (inactive) and 112% (inactive) and 118% (inactive) |
| CCOC(=O)Nc1ccc2c(c1)/C(=N\NC(N)=S)c1ccccc1-2 | 70.1% (inactive) and 93.2% (inactive) | 68.3% (inactive) and 70.8% (inactive) | 73.3% (inactive) and 71.9% (inactive) | 68% (inactive) and 82.5% (inactive) | 82.2% (inactive) and 107% (inactive) | 56.8% (inactive) and 68.7% (inactive) | 43% (inactive) and 73.4% (inactive) | 46.6% (inactive) and 65.5% (inactive) | 19.9% (inactive) and 27.8% (inactive) | 46% (inactive) and 41.8% (inactive) | 47.2% (inactive) and 34.7% (inactive) | 22.3% (inactive) | 34.6% (inactive) and 55.5% (inactive) | 105% (inactive) and 92% (inactive) | 61% (inactive) and 77.1% (inactive) | 96.5% (inactive) and 93.2% (inactive) | 93.5% (inactive) and 103% (inactive) | 48% (inactive) and 83.4% (inactive) | 69.9% (inactive) and 92.9% (inactive) | 29.5% (inactive) and 45.6% (inactive) |

— PubChem BioAssay (NCI)
